The list is not random: actives were taken first. Their share in the collection is about 3.6%.
D1 PAM – human D1 dopamine receptor positive modulation | HEK293 TREx D1 cells, calcium flux, dopamine EC20 potentiation | potentiation, % at 10 µM | actives 0.036% (n = 360,000) | P21728 | AID 504651; in the data active means potentiation above about 30%; further: 0% is about no effect
Target sequence (P21728 whole entry, looked up): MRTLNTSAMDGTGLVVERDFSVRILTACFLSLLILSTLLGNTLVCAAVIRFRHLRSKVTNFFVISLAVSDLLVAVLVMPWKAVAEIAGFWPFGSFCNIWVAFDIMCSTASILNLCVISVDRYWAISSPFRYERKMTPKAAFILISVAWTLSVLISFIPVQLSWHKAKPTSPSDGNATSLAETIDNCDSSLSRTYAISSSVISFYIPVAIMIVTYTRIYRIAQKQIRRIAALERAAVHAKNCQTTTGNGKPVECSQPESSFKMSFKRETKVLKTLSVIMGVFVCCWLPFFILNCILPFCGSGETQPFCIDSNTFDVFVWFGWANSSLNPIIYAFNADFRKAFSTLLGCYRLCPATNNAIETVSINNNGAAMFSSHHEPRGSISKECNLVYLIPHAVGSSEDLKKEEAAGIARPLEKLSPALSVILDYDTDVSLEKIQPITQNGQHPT
TRHR ag – TRH receptor (human) agonism. TRHR cells, calcium flux fluo-8, FDSS agonist mode. actives 0.18% (n = 360,000). P34981. activation, % at 2 µM; further: 0% is about no effect
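TRHR-expressing cells, plated overnight in medium with 10% serum, were loaded with fluo-8 calcium dye at room temperature. After a 10 s baseline, library compound was pin-added and calcium release was recorded kinetically (ex 480/em 530) as agonist response.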
LDHA inh – inhibitors of human lactate dehydrogenase A | P00338 | purified LDHA, NADH/diaphorase-resazurin fluorescence; active compounds read low | activity change, % (values are at about 110 or 230 µM) | actives 0.15% (n = 480,000); in the data active means activity change below about -30%;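 further: plate controls were DMSO wells for no effect and wells without enzyme for full effect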
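Remaining NADH was detected by diaphorase (0.133 mg/mL) converting 37 µM resazurin to fluorescent resorufin, read at 0 and 20 minutes. The preceding 5-minute room-temperature reaction used 2 nM LDHA, 0.2 mM sodium pyruvate and 0.06 mM NADH at pH 7.4.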
TRHR enhancer – allosteric enhancers of human TRH receptor; actives 0.66% (n = 360,000); P34981; TRHR cells, fluo-8 calcium fluorescence, EC20 TRH enhancement; enhancement, % at 2 µM; AID 493056; in the data active means enhancement above about 30%; further: 0% is about no effect
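TRHR-expressing cells loaded with fluo-8 calcium dye were read kinetically (ex 480/em 530) during compound addition, then stimulated with an EC20 of TRH (10 nM final). Enhancement of the Gq-mediated intracellular calcium response was scored.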
D1 antagonist – antagonists of human D1 dopamine receptor. AID 504652. activity change, negative = inhibition, % at 10 µM. P21728. HEK293 TREx D1 cells, calcium flux, dopamine EC80; active compounds read low. actives 3.2% (n = 360,000); in the data active means activity change below about -30%; further: on the % scale 0 is the no-effect control and ±100 the full control effect
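After overnight tetracycline induction at 30 C, force-coupled D1 HEK293 cells took up a no-wash calcium dye at room temperature. Compounds were added and monitored 180 s, and the response to EC80 dopamine was then recorded.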
D1 ag – human D1 receptor agonism; P21728; HEK293 T-REx D1 cells, calcium flux, agonist mode; activation, % at 2 µM; actives 1% (n = 360,000); further: 0% is about no effect
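Inducible HEK293 T-REx D1 cells, force-coupled to calcium signalling, were plated at 4000 cells/well with tetracycline and held overnight at 30 C. After no-wash calcium dye loading, compound-evoked calcium rise over 180 s flagged agonists.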
* = called active by the depositor; . = no result shown. Unless noted, no stated cut-off is given here; in the data, active means activation above about 30%; inactive means the rest.

SMILES | D1 PAM | TRHR ag | LDHA inh | TRHR enhancer | D1 antagonist | D1 ag
COCCCn1c(N)c(-c2nc3ccccc3n2C)c2nc3ccccc3nc21 | -2 | 22 | 1 | 3 | -4 | 77*
CC1CCc2c(nc3ccc4ccccc4c3c2-c2cccc(O)c2)C1 (stereo not given) | . | . | 29 | . | . | .
O=C(O)Cc1nnc(-c2cc3ccccc3[nH]2)s1 | 9 | 1 | -3 | 1 | -37* | 0
O=C(Cc1ccccc1)Nc1ccc(Br)c(Cl)c1 | -11 | -1 | -1 | 3 | -55* | 22
CN(C)c1ccc(N=C/C=C2\N(C)c3ccccc3C2(C)C)cc1 | . | . | 22 | . | . | .
Cc1ccc(Sc2ncccc2[N+](=O)[O-])cc1 | -3 | 0 | -5 | 7 | -17 | 6
CC1(c2ccc(OC(F)F)cc2)NC(=O)N(CC(=O)Nc2cccnc2Cl)C1=O (stereo not given) | 5 | 6 | -5 | 7 | -62* | 73*
Cc1ccc(NC(=O)C(C#N)C(=O)CC(C)C)cc1 (stereo not given) | . | . | -3 | . | . | .
Cc1ccc(-n2nnnc2SCC(=O)N(Cc2ccco2)C2=CCCCC2)cc1 | . | . | 9 | . | . | .
COC(=O)c1ccccc1-c1c2ccc(=N)cc-2oc2cc(N)ccc12 | -5 | 198* | -58* | -18 | -56* | 507*
COc1ccc(-c2noc(COc3ccc4ccccc4c3Br)n2)cc1OC | -5 | -2 | -3 | 4 | 11 | 0
COc1ccc(OC)c(-c2cc(C(=O)N(C)C)no2)c1 | . | . | 11 | . | . | .
CCN(c1ccccc1)S(=O)(=O)c1ccc(C(=O)Nc2cccc(NC(C)=O)c2)cc1 | . | . | -2 | . | . | .
COc1ccc(OC)c(NC(=O)Cn2cc(C(=O)c3cccs3)c3ccccc32)c1 | 4 | 0 | -1 | 7 | -34* | 1
COc1ccc(OCCCC(=O)Nc2cccc(SC)c2)cc1 | 8 | 0 | -10 | 9 | -73* | 2
CCOCCOC(C)C(=O)NCC(C)(C)c1ccccc1OC (stereo not given) | . | . | 3 | . | . | .
O=C(COc1ccc([N+](=O)[O-])cc1)N1CCC(c2nc3ccccc3s2)CC1 | -1 | 0 | -2 | -3 | -82* | 7
O=C(Nc1ccc(S(=O)(=O)N2CCOCC2)cc1)C1CCCCC1 | 43* | 0 | -8 | 3 | -2 | 6
O=C(COc1ccc2c(c1)OCO2)Nc1cccc(F)c1 | . | 0 | -3 | -4 | -44* | 3
COc1ccc(OC)c(NC(=O)c2ccc3c(=O)n4c(nc3c2)CCCCCC4)c1 | . | . | 8 | . | . | .
O=C1Cc2cc(NS(=O)(=O)c3ccc([N+](=O)[O-])cc3)cc3c2N1CCC3 | -2 | -1 | -3 | -2 | -32* | 1
O=C(CCc1nc2ccccc2s1)NCc1ccccc1F | -1 | 0 | 8 | -4 | -2 | 3
CC(=O)Nc1ccc(S(=O)(=O)Nc2ccc(-c3nncn3C)cc2)cc1 | . | . | 2 | . | . | .
CCOc1cc(S(=O)(=O)NCc2cccs2)ccc1Cl | -3 | 0 | -4 | -1 | -37* | 2
Cc1ccc(OCC(=O)c2cc(C)n(CC(F)(F)F)c2C)c([N+](=O)[O-])n1 | 0 | 0 | 3 | 1 | -11 | 4
SMILES | D1 PAM | TRHR ag | LDHA inh | TRHR enhancer | D1 antagonist | D1 ag
Cc1ccccc1-c1nn2c(=O)cc(CN3CCN(S(=O)(=O)c4ccc(Cl)cc4)CC3)nc2s1 | -6 | 0 | 4 | -1 | -30* | -1
CCN1CCCC1CNC(=O)c1ccc(CS(=O)(=O)c2ccccc2C)o1 (stereo not given) | 8 | 0 | 1 | 31* | 7 | 0
O=C(NC1CCCC1)c1ccc(CS(=O)Cc2ccccc2Cl)o1 (stereo not given) | 3 | 0 | -1 | -8 | 2 | 0
O=C(CSc1ncnc2ccccc12)Nc1ccccc1C(=O)Nc1ccccc1 | . | . | 0 | . | . | .
Cc1ccc(NC(=O)CN(C)C(=O)c2ccc3c(c2)nnn3C2CCCC2)cc1 | . | . | 6 | . | . | .
Cc1c(C(=O)Nc2ccccc2C(N)=O)sc2nc(-c3ccc(F)cc3)cn12 | . | . | 9 | . | . | .
Cc1c(-c2ccc(Br)cc2)nc2ccccc2c1C(=O)O | . | . | -1 | . | . | .
COc1cc(OC)c2c(c1)C(=O)OC2OC (stereo not given) | -1 | 0 | 1 | 36* | 12 | 1
